Assay results published in ChEMBL document CHEMBL1201862, “PubChem BioAssay data set” (2004).
Among all 55,000 sequences or so, about 2,800 (5.1%) were called active. No stated cut-off is given here; in the data, active = GI50 up to about 1.1 µM and inactive = higher. A selection follows. Entries with a potency or affinity are not part of this list.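 Following 48 hours of exposure in 96-well plates, responses at five concentrations were used to interpolate endpoints linearly. Here, GI50 denotes the concentration required for 50% inhibition of growth.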

Test system: SK-MEL-2
Test: NCI tumour cell line growth inhibition, 48 h

Row | Substance | GI50
1 | [Bis(aminomethyl)pentamethylenesilane]tetrachloropaltinum(IV), CHEMBL2146204 | 5.71 µM
2 | [Bis(aminomethyl)dimethylsilane]tetrachloroplatinum(IV), CHEMBL2146190 | 19.1 µM
3 | [Bis(aminomethyl)tetramethylenesilane]dichloropaltinum(II), CHEMBL2146205 | 30.9 µM
4 | [Bis(aminomethyl)dimethylsilane]dichloroplatinum (II), CHEMBL2146201 | 65.5 µM
5 | [Bis(aminomethyl)ethylmethylsilane]tetrachloroplatinum(IV), CHEMBL2146192 | 5.5 µM
6 | CISPLATIN, CHEMBL11359 | 5.07 µM
7 | mu-(1,7-nanodiamine-N,N')bis-(cis-aminedichloroplatimum (II)), CHEMBL2146215 | 38.9 µM
8 | [Bis(aminomethyl)tetramethylenesilane]tetrachloropaltinum(IV), CHEMBL2146189 | 6.64 µM
9 | [Bis(aminomethyl)diethylsilane]tetrachloroplatinum(IV), CHEMBL2146203 | 3.1 µM
10 | [Bis(aminomethyl)pentamethylenesilane]dichloropaltinum(II), CHEMBL2146202 | 7.57 µM
11 | cis-Bis[[(trimethylsilyl)methyl]amino]tetrachloroplatinum(IV), CHEMBL2146191 | 2.88 µM
